39 targets from the supplement of paper PMC10849652 can be followed below.

About 7,900 targets were measured; listed, in parts, are those with a hit and a random draw of the rest. About 0.6% of all pairs of compound and target were hits. Values without a mark were called inactive.

UniProt P39880, sequence (P39880 whole entry, looked up): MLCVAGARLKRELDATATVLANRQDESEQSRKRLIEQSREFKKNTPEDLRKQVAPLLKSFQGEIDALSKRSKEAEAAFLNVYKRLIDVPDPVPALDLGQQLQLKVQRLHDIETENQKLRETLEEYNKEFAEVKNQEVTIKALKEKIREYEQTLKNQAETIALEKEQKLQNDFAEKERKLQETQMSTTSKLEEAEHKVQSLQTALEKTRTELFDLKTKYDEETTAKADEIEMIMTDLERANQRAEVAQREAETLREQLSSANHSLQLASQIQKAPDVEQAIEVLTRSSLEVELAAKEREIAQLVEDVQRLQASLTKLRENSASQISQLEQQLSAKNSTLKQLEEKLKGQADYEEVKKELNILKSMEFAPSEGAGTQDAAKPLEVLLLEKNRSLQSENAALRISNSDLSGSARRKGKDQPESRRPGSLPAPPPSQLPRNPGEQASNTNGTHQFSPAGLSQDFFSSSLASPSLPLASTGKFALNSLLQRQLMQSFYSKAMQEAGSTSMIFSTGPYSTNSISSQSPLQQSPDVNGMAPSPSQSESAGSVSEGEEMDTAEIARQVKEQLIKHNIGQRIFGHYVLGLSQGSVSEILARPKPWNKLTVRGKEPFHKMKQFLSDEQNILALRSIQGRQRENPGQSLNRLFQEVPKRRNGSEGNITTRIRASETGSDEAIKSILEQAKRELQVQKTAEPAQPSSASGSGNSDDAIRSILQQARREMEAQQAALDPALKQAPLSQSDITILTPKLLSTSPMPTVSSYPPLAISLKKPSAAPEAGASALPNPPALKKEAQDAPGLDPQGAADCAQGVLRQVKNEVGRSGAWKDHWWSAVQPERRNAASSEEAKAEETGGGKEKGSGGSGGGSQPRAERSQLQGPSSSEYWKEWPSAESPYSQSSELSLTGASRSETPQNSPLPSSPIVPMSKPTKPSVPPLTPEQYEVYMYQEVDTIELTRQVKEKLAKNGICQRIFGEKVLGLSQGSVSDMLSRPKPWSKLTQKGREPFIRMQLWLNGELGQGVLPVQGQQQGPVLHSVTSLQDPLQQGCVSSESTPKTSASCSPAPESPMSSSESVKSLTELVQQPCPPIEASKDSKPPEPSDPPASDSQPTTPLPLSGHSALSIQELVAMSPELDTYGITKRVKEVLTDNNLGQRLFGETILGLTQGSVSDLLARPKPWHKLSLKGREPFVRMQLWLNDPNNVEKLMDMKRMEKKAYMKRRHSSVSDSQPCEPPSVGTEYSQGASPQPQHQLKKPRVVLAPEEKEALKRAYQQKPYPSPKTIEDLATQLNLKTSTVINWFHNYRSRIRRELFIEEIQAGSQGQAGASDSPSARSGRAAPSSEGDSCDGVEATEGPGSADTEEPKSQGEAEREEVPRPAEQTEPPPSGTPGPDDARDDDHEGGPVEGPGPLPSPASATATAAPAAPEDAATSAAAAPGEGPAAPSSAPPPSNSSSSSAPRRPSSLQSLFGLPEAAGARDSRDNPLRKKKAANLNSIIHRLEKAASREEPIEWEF
UniProt Q9NRY5, sequence (Q9NRY5 whole entry, looked up): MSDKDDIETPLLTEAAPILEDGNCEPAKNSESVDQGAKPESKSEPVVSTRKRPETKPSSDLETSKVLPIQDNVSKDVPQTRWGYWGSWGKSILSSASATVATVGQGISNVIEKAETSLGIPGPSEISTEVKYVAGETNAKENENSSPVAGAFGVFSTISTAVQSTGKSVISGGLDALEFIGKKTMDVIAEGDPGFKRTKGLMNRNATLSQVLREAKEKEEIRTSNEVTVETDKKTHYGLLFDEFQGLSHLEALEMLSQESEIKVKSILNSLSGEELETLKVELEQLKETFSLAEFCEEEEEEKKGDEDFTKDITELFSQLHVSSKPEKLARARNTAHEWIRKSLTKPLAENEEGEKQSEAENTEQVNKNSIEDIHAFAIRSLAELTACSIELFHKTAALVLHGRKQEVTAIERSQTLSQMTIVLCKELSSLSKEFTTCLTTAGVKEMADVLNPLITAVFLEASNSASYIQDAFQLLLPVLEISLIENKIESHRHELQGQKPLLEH
UniProt Q96GG9, sequence (Q96GG9 whole entry, looked up): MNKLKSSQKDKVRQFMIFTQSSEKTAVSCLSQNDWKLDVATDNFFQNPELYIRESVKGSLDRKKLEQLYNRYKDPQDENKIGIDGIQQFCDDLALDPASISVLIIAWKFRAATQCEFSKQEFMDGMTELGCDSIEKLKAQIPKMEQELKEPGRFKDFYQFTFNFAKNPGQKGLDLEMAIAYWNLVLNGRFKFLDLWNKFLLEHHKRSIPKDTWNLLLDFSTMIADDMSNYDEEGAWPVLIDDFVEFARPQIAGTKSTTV
UniProt Q9UBQ6, sequence (Q9UBQ6 whole entry, looked up): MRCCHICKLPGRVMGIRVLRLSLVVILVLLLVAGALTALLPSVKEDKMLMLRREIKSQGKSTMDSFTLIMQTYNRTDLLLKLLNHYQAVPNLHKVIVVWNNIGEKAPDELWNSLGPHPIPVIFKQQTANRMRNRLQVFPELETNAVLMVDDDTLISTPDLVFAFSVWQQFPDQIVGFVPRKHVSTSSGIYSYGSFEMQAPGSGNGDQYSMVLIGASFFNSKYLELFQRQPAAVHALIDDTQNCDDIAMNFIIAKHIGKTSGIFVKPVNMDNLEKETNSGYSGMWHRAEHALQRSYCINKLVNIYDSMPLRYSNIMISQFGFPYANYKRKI
UniProt Q96LJ7, sequence (Q96LJ7 whole entry, looked up): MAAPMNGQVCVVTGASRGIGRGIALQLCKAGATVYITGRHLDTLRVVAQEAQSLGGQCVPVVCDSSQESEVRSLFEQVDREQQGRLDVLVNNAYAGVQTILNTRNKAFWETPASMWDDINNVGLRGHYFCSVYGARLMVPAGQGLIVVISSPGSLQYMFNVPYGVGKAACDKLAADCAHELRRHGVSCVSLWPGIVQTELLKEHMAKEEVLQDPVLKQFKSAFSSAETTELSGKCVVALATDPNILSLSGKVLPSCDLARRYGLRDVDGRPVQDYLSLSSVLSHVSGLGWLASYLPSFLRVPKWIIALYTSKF
UniProt Q6IAN0, sequence (Q6IAN0 whole entry, looked up): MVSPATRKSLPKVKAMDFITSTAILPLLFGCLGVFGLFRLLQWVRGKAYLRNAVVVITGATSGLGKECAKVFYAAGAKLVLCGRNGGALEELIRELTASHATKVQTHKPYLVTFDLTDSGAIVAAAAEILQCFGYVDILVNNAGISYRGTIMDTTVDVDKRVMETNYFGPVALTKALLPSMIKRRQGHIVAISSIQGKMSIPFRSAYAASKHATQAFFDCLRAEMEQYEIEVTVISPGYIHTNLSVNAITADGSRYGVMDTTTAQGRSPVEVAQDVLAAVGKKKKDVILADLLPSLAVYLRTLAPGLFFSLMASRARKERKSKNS
UniProt O43237, sequence (O43237 whole entry, looked up): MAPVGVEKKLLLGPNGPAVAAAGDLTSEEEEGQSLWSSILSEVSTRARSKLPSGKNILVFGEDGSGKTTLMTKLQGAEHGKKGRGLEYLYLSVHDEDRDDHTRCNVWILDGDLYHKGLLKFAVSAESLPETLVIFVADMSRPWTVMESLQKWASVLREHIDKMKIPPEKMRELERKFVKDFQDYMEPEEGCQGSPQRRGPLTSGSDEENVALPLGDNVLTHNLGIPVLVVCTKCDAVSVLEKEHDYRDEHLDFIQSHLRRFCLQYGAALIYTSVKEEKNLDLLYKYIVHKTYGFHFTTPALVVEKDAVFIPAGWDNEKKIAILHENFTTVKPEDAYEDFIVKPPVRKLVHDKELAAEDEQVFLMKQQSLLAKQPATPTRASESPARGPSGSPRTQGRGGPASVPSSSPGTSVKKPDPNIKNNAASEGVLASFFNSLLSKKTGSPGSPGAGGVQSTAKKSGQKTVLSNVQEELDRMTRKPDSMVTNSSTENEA
UniProt Q8IX18, sequence (Q8IX18 whole entry, looked up): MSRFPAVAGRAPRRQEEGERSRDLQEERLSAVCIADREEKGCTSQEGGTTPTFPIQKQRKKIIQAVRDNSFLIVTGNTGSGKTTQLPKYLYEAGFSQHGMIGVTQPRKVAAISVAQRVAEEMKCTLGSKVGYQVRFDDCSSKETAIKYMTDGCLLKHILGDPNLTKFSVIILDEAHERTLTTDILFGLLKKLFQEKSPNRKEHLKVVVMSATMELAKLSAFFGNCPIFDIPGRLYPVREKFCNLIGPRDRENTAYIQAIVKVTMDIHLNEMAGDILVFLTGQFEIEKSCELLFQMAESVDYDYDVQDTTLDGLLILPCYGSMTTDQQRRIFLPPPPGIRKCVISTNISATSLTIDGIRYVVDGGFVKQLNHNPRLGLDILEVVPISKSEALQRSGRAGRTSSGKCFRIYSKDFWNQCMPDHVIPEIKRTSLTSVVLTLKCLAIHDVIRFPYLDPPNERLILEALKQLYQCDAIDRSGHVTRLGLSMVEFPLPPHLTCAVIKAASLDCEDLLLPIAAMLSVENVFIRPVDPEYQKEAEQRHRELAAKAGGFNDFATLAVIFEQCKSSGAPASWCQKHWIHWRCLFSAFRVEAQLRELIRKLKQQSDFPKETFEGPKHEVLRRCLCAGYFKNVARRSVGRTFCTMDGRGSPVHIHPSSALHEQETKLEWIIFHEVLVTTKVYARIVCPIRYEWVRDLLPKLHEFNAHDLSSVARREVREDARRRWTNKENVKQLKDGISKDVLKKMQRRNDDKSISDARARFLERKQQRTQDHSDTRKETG
UniProt O75822, sequence (O75822 whole entry, looked up): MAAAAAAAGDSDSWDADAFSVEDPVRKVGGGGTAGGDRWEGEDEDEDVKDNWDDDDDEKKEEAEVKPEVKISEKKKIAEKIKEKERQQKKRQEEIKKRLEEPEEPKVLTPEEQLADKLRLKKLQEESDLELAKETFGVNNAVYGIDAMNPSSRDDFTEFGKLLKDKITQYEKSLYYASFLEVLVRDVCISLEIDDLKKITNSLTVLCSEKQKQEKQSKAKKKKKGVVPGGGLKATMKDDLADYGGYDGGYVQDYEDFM
UniProt P06730, sequence (P06730 whole entry, looked up): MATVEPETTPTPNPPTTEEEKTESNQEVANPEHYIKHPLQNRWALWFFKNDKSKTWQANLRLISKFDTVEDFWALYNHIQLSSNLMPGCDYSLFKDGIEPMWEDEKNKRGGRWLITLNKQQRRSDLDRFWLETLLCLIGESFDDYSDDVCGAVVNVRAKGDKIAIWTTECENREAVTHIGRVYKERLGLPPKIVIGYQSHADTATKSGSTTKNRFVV

Compound in one assay: CNc1nc(-c2ccc3c(N)n[nH]c3c2)cc(N2C[C@@H](C(=O)NC3CCCCC3)CC[C@H]2C)n1
The experiment in a line: log2 fold change, soluble protein after heating vs DMSO (PISA); higher = thermal stabilisation; K562 cells, 10 uM, 30 min; active = over 0.2 and 3.5 SD of the protein, either way, in both replicates (recomputed). The procedure, abridged: (§1)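 K562 cells at 2×10^6 cells/mL were exposed to 10 μM compound for 30 min, then aliquots were heated for 3 min across 48°C-58°C, pooled, and extracted in PBS containing 0.5% NP-40 at 4°C. The supernatant after 21,000xg for 90 min was taken as soluble protein and measured by TMTpro 16plex LC-MS/MS with channel sums equalised. Thermal stability is reported relative to control samples, with values from duplicates. Fold changes are given on a log2 scale.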
Consider DDB1 (UniProt Q16531), for which the log2 fold change was -0.035.

As for DNM2 (UniProt P50570), the log2 fold change is 0.029.

For ESS2 (UniProt Q96DF8), the log2 fold change is -0.142.

With DCUN1D1 (UniProt Q96GG9), the log2 fold change is -0.02.

For the target EXOC4 (UniProt Q96A65), the log2 fold change is 0.015.

EDC4 (UniProt Q6P2E9): the log2 fold change is -0.099.

As to DAB2 (UniProt P98082), the log2 fold change is 0.05.

Turning to DHRS7B (UniProt Q6IAN0), the log2 fold change is 0.071.

As to F5 (UniProt P12259), the log2 fold change is -0.068.

For the target DDX46 (UniProt Q7L014), the log2 fold change was 0.028.

As to EXTL2 (UniProt Q9UBQ6), the log2 fold change is 0.052.

DYNC1LI2 (UniProt O43237): the log2 fold change was 0.003.

Regarding EFL1 (UniProt Q7Z2Z2), the log2 fold change was 0.019.

Turning to CUX1 isoform 3 (UniProt P39880), the log2 fold change was -0.062.

On to FAM114A2 (UniProt Q9NRY5), for which the log2 fold change was -0.054.

In the case of CTSH (UniProt P09668), the log2 fold change is -0.03.

As to DHX36 (UniProt Q9H2U1), the log2 fold change is 0.03.

As to DNAH11 (UniProt Q96DT5), the log2 fold change was 0.061.

DPH5 isoform 5 (UniProt Q9H2P9): the log2 fold change is 0.

For the target DHCR24 (UniProt Q15392), the log2 fold change is 0.117.

On to DHRS13 (UniProt Q6UX07), for which the log2 fold change was 0.174.

Consider CUX1 isoform 2 (UniProt Q13948), for which the log2 fold change is 0.048.

For DBNL isoform 3 (UniProt Q9UJU6), the log2 fold change is -0.05.

For CYFIP1 (UniProt Q7L576), the log2 fold change is 0.

In the case of ERCC6 (UniProt Q03468), the log2 fold change was -0.085.

Take DHX40 (UniProt Q8IX18): the log2 fold change was 0.013.

Regarding EEF1AKNMT (UniProt Q8N6R0), the log2 fold change is 0.059.

Turning to DHPS (UniProt P49366), the log2 fold change is -0.053.

On to DHRS1 (UniProt Q96LJ7), for which the log2 fold change is 0.392.

With CTSV (UniProt O60911), the log2 fold change is 0.062.

DHCR7 (UniProt Q9UBM7): the log2 fold change was 0.087.

Take EIF4G1 isoform 8 (UniProt Q04637): the log2 fold change is -0.017.

As for FAM3A (UniProt P98173), the log2 fold change was 0.075.

Regarding CTNNB1 (UniProt P35222), the log2 fold change was -0.025.

For EIF3J (UniProt O75822), the log2 fold change was -0.037.

On to EVC2 (UniProt Q86UK5), for which the log2 fold change is 0.035.

Consider EIF4E isoform 2 (UniProt P06730), for which the log2 fold change is 0.133.

As to EGLN1 (UniProt Q9GZT9), the log2 fold change is 0.03.

For EHD2 (UniProt Q9NZN4), the log2 fold change was -0.053.

Compound in the next assay: COC(=O)N[C@@H](C)CNc1nccc(-c2cn(C(C)C)nc2-c2cc(Cl)cc(NS(C)(=O)=O)c2F)n1 [encorafenib]
The description is as above. The procedure, abridged: as §1
For the target DDB1 (UniProt Q16531), the log2 fold change is 0.003.

Regarding DNM2 (UniProt P50570), the log2 fold change is 0.009.

Regarding ESS2 (UniProt Q96DF8), the log2 fold change is -0.012.

In the case of DCUN1D1 (UniProt Q96GG9), the log2 fold change is 0.014.

Take EXOC4 (UniProt Q96A65): the log2 fold change was 0.14.

As to EDC4 (UniProt Q6P2E9), the log2 fold change was 0.113.

For DAB2 (UniProt P98082), the log2 fold change is 0.077.

On to DHRS7B (UniProt Q6IAN0), for which the log2 fold change is -0.008.

For the target F5 (UniProt P12259), the log2 fold change was 0.037.

Turning to DDX46 (UniProt Q7L014), the log2 fold change is 0.05.

As to EXTL2 (UniProt Q9UBQ6), the log2 fold change is -0.08.

Consider DYNC1LI2 (UniProt O43237), for which the log2 fold change is 0.212.

In the case of EFL1 (UniProt Q7Z2Z2), the log2 fold change is 0.033.

For the target CUX1 isoform 3 (UniProt P39880), the log2 fold change is -0.018.

On to FAM114A2 (UniProt Q9NRY5), for which the log2 fold change is 0.008.

With CTSH (UniProt P09668), the log2 fold change was 0.018.

For the target DHX36 (UniProt Q9H2U1), the log2 fold change is 0.095.

Regarding DNAH11 (UniProt Q96DT5), the log2 fold change is 0.152.

As for DPH5 isoform 5 (UniProt Q9H2P9), the log2 fold change was 0.025.

On to DHCR24 (UniProt Q15392), for which the log2 fold change is 0.001.

Consider DHRS13 (UniProt Q6UX07), for which the log2 fold change is 0.021.

Take CUX1 isoform 2 (UniProt Q13948): the log2 fold change is 0.056.

In the case of DBNL isoform 3 (UniProt Q9UJU6), the log2 fold change was 0.061.

With CYFIP1 (UniProt Q7L576), the log2 fold change is -0.005.

As for ERCC6 (UniProt Q03468), the log2 fold change was -0.088.

Regarding DHX40 (UniProt Q8IX18), the log2 fold change is 0.068.

In the case of EEF1AKNMT (UniProt Q8N6R0), the log2 fold change was 0.095.

For DHPS (UniProt P49366), the log2 fold change is -0.012.

Take DHRS1 (UniProt Q96LJ7): the log2 fold change was -0.116.

With CTSV (UniProt O60911), the log2 fold change was 0.

For DHCR7 (UniProt Q9UBM7), the log2 fold change is 0.084.

EIF4G1 isoform 8 (UniProt Q04637): the log2 fold change was 0.092.

Turning to FAM3A (UniProt P98173), the log2 fold change is 0.118.

Take CTNNB1 (UniProt P35222): the log2 fold change was 0.079.

As to EIF3J (UniProt O75822), the log2 fold change was -0.008.

Turning to EVC2 (UniProt Q86UK5), the log2 fold change was 0.002.

Turning to EIF4E isoform 2 (UniProt P06730), the log2 fold change was -0.023.

Regarding EGLN1 (UniProt Q9GZT9), the log2 fold change was 0.001.

As to EHD2 (UniProt Q9NZN4), the log2 fold change is 0.046.
